Assay outcomes from PubChem.
Hits are enriched below; roughly 12% of the tested compounds scored in any of these assays.
USP30 block = blocks human USP30 ubiquitin-rhodamine cleavage | 47,000 compounds, 5.3% hits | inhibition, % at 25 µM | AID 1645860 | purified USP30, Ub-rhodamine cleavage fluorescence
OTUD3 inh = inhibitors of human OTUD3 deubiquitinase; Q5T2D3; purified OTUD3, Ub-rhodamine fluorescence, 2 h; inhibition, % at 25 µM; 47,000 compounds, 0.7% hits; AID 1645858
USP28 block = blocks human USP28 ubiquitin-rhodamine cleavage | purified USP28, Ub-rhodamine cleavage fluorescence, 30 min | 47,000 compounds, 3% hits | inhibition, % at 25 µM | Q96RU2
USP17 inh = blocks human USP17 ubiquitin-rhodamine cleavage; A8MUK1; purified USP17, Ub-rhodamine cleavage fluorescence, 3 h; inhibition, % at 50 µM; 47,000 compounds, 6.5% hits; AID 1645855
Of the large screens only hits and unclear results are named; the others gave an inactive call. Cut-off read from the data, not from the text of the source: active = inhibition above about 30%; inactive = the rest.

CN1C(=O)OC2(CCN(C(=O)c3ccc(O)cc3)CC2)c2ccccc21	none
O=S(=O)(c1cccnc1)N1CCCn2c(nc3ccccc32)C1	none
Cc1cc(Oc2ccc(F)cc2F)nc2ccccc12	USP28 block 31
Cc1ccccc1Cn1ccc(NC(=O)c2noc(C)c2[N+](=O)[O-])n1	USP28 block 75.0
CCN1C(SCc2ccccc2F)=NS(=O)(=O)c2ccccc21	USP28 block 74
COc1ccc(NC(=O)c2ccc3[nH]c4c(c3c2)CC(C)CC4)cc1 (stereo unspecified)	USP17 inh 31
Cc1ccc(NC(=O)c2ccc(-c3cncnc3)nc2)cc1F	none
COCCN(Cc1cc2cc(C)ccc2[nH]c1=O)S(=O)(=O)c1ccc(Cl)cc1	USP17 inh 33
CCOC(=O)c1ccc(NC(=O)c2cnc(N3CCOCC3)nc2)cc1	OTUD3 inh 30
Cc1ccc(N2CC(c3nnc(NC(=O)CCc4ccccc4)s3)CC2=O)cc1 (stereo unspecified)	none
Cc1c(C(=O)N2CCn3ncnc3C2)[nH]c2ccccc12	none
O=C(C1CCCCC1)N1CCCC1c1[nH]ncc1-c1ccccc1F (stereo unspecified)	none
O=C(CSc1ccc2nnc(CCNS(=O)(=O)c3ccccc3)n2n1)N1CCCc2ccccc21	none
Cc1cc(=O)n(CC(=O)Nc2ccccc2F)c(N2CCCCC2)n1	none
CCCCc1nc2sc3c(SCC(N)=O)ncnc3c2c2c1CCC2	USP28 block 36
COc1cc(NC(=O)CSc2nc3ncccc3o2)ccc1Cl	USP17 inh 47
COc1ccc2ncc3c(-c4ccc(C)cc4)nn(-c4ccc(F)cc4)c3c2c1	USP17 inh 57
O=C(CSc1nnnn1-c1ccccc1)Nc1ccccc1	USP30 block 46, USP17 inh 51
CC(C)NS(=O)(=O)c1ccc(CCC(=O)Nc2ccc3c(c2)OCCO3)cc1	USP28 block 82
Cn1c(CNS(=O)(=O)c2ccc(Br)cc2)nnc1SCc1ccc(Cl)c(Cl)c1	USP30 block 35, USP28 block 41
CCC(=O)Nc1nc2ccc(NS(=O)(=O)c3ccc(NC(C)=O)cc3)cc2s1	none
COc1ccc(NC(=O)c2cnn(-c3ccc(F)cc3)c2C)cc1	none
Cc1ccc(C(=O)Nc2cc3c4c(c2)C(C)C(=O)N4CCC3)cc1 (stereo unspecified)	none
CCCC(=O)N1CCC2(C1)C(=O)N(C)c1ccccc12 (stereo unspecified)	none
Cc1ccc(C)c(N2CCN(C(=O)CCCn3c(=O)[nH]c4ccccc4c3=O)CC2)c1	none (no result: USP17 inh)
CC(C)c1n[nH]c(=O)c2c1nnn2Cc1ccccc1F	USP30 block 34
Cc1cc2nc(-c3ccc(SCc4ccccn4)nc3)[nH]c2cc1C	USP17 inh 57.0
CCn1c(Cn2cccn2)nc2cc(NC(=O)c3ccc(F)cc3)ccc21	USP28 block 53
COc1ccc2cc(CNCCN3CCOCC3)c(=O)[nH]c2c1	none
COc1ccc2[nH]cc(C(=O)CSc3nc(C)nc4c3oc3ccccc34)c2c1	none
COc1ccccc1N(CC(=O)NCc1ccc(F)cc1)C(=O)CCC(=O)Nc1ccccn1	USP30 block 35
CCOc1ccc(S(=O)(=O)n2cc3c(=O)n(C)c(=O)n(C)c3n2)cc1	USP17 inh 32.8
COc1ccc(CNC(=O)[C@H](C)N2C(=O)N3CCc4c([nH]c5ccc(OC)cc45)[C@@]3(C)C2=O)cc1	USP28 block 33, USP17 inh 50
CCOC(=O)c1cnc(SC)nc1Oc1cccc2cccnc12	none
O=C(/C=C/c1cnc2ccccc2c1)NCc1ccccc1	USP30 block 41.4, USP17 inh 50.1
CC1Cc2ccccc2N1C(=O)Cn1c(CC(=O)N2CCCC2)nc2ccccc21 (stereo unspecified)	none
O=C(Nc1cccc(-c2ccc(N3CCOCC3)nn2)c1)c1cccc2ccccc12	none
O=[N+]([O-])c1cccc(CSc2nnc(/C=C/c3ccccc3)o2)c1	USP28 block 58
Cc1cccc(OCc2nnc(SCC(=O)Nc3cccc(F)c3C)o2)c1	USP28 block 44
C[C@]12C(=O)N(c3ccccc3C(=O)NCCc3ccccc3)C(=O)N1CCc1c2[nH]c2ccccc12	USP17 inh 41
Cc1ccc(CS(=O)(=O)c2cn(CC(=O)N3CCCCCC3)c3ccccc23)cc1	none
Cc1ccc(NC(=O)c2cnc(N3CCOCC3)nc2)cc1C	none
CC1(C)Oc2ccc(C(=O)N3CCC([C@@H]4NC(=O)N[C@H]5OCCC[C@H]54)CC3)cc2NC1=O	USP30 block 32
COc1ccc(OC)c(-c2cc(C(=O)Nc3c(C)nn(Cc4ccccc4)c3C)no2)c1	USP28 block 80
Cc1ccccc1NC(=O)c1cc2c(CO)cnc(C)c2oc1=Nc1cccc(F)c1	none
COc1cccc(NC(=O)Cn2cnc3c(cnn3C(C)(C)C)c2=O)c1	USP28 block 30
N#Cc1c(-c2ccco2)ccn2nc(-c3cccc(C(F)(F)F)c3)nc12	none
CCOCCCNC(=O)c1ccc(Cn2c(=O)[nH]c3cc(OCC)c(OCC)cc3c2=O)cc1	none (no result: USP30 block, USP28 block)
Cc1nn(-c2ccccn2)c2nc(-c3ccc(F)cc3)cc(C(=O)O)c12	none
c1ccc(-c2noc(NC3CCCC3)n2)cc1	none
Cc1ccccc1N1C(=O)/C(=C\c2cccn2C)c2ccccc2C1=O	USP17 inh 61
Cc1ccc(CN2CCCn3nc(C(=O)NCc4ccccc4C)cc3C2=O)cc1	USP30 block 52, USP17 inh 50
COc1cccc(CCN2C[C@H]3CCN(C(=O)NC4CCCC4)CC[C@H]3S2(=O)=O)c1	none
Clc1ccc(Cc2nnc(-c3cccnc3)o2)cc1	USP28 block 31.1
CS(=O)(=O)N1CCC(C(=O)NCc2ccccc2)Oc2ccccc21 (stereo unspecified)	none (no result: USP30 block, USP28 block)
COc1ccc(NC(=O)Cn2c(=O)n(Cc3ccco3)c(=O)c3ccc(C(=O)NC4CCCC4)cc32)cc1	none
COc1ccc(Cl)cc1C(=O)Nc1nnc2n1CCCS2	none
CCCc1nc2sc3c(NCCC(C)C)ncnc3c2c2c1CCC2	none
O=C(NCc1ccccc1)C1CCN(C2=NS(=O)(=O)c3ccccc32)CC1	none (no result: USP30 block, USP28 block)
COc1ccc(NS(=O)(=O)c2cccc(NC(=O)CCC(=O)c3ccc(Cl)cc3)c2)cc1	none
COc1ccc(OC)c(NC(=O)Cn2c(=O)n(CC3CCC(C(=O)NCCc4ccccc4)CC3)c(=O)c3ccccc32)c1 (stereo unspecified)	USP30 block 36.5, OTUD3 inh 93.3, USP17 inh 39.4
Cc1nc(-c2cccc(S(=O)(=O)Nc3cccc(C(F)(F)F)c3)c2)no1	none
